# According to the supplement of paper PMC7156485:
# ± gives the standard deviation of the averaged measurements.
# Tested on: TDF
# Experiment: cell number relative to DMSO (% of DMSO); higher = more cells (less growth inhibition / toxicity)
# Conditions: concentration: 10 µM; 24 h
# How it was run: (§1)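 Treatment: HCC1569 and TDF cells, 800 per well in 384-well plates with RPMI and 10% FBS, were given compounds at 10 µM for 24 h at 37 °C, in triplicate. Readout: after 3.7% formaldehyde fixation, cells were stained with a rabbit anti-H1.0 antibody, an AlexaFluor 647 secondary and DAPI. Reported values are H1.0 nuclear intensity or cell number as percent of the plate control, taken as the median of replicates, with positional smoothing for HCC1569.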
# 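For H1.0 immunofluorescence intensity relative to DMSO in this document: TDF is a line of transformed human dermal fibroblasts of mesenchymal origin.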
# 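For cell number relative to DMSO in this document: TDF denotes transformed human dermal fibroblasts of mesenchymal origin.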
row,Structure (SMILES),cell number
1,C#CC1(O)CCC2C3CCC4=Cc5oncc5CC4(C)C3CCC21C (stereo unspecified) [Danazol],98.36 ± 0.75
2,Oc1cccc(-c2nc(N3CCOCC3)c3oc4ncccc4c3n2)c1,70
3,CC(=O)O.NC(N)=NN=Cc1c(Cl)cccc1Cl [Guanabenz acetate],98
4,"CC(C)NCC(O)c1ccc(O)c(O)c1.Cl (single isomer, unassigned; (-)) [(-)-Isoproterenol hydrochloride]",107
5,CC1(C)CCC2(C(=O)O)CCC3(C)C(=CCC4C5(C)CCC(O)C(C)(C)C5CCC43C)C2C1 (stereo unspecified) [Oleanolic acid],91.6
6,CC1(C)C2CCC1(C(=O)O)C(=O)C2 (stereo unspecified) [Ketopinic acid],102
7,COc1ccc(-c2cc(=O)c3ccc(O)cc3o2)cc1 [Pratol],87.4
8,CC1CCC2(C(=O)O)CCC3(C)C(=CCC4C5(C)CC(O)C(O)C(C)(CO)C5CCC43C)C2C1C (stereo unspecified) [Asiatic acid],99.6
9,CC(C)C[C@H](NC(=O)C(O)[C@H](N)Cc1ccc([N+](=O)[O-])cc1)C(=O)O.Cl (stereo partly specified),104
10,CC(=O)NNC(=O)N1Cc2ccccc2Oc2ccc(Cl)cc21,114
11,Cc1ncc(Cl)cc1NCc1ccc(C(=O)N[C@@H](CC2CCCC2)C(=O)NC2CC2)s1,96.1
12,CC(C)n1cnc2c(NCc3ccccc3)nc(NCCCO)nc21 [Bohemine],87.5
13,"CCCCCCCCCCCCCCCCn1cc[n+](Cc2ccccc2)c1C.[I-] [eEF-2 Kinase Inhibitor, NH125]",38.9
14,O=C(OC1Cc2c(O)cc(O)cc2OC1c1cc(O)c(O)c(O)c1)c1cc(O)c(O)c(O)c1 (stereo unspecified) [Epigallocatechin gallate],97
15,CCN(CC)Cc1ccc(C(=O)N(CCc2ccccc2OC)[C@@H]2CCNC2)cc1.Cl.Cl,95.9
16,Cl.O=C1CC2(CCCC2)CC(=O)N1CCCCN1CCN(c2ncccn2)CC1 [Buspirone hydrochloride],96.8

# Tested on: TDF
# Experiment: H1.0 immunofluorescence intensity relative to DMSO (% of DMSO); higher = stronger H1.0 induction, active = 120 or more
# Conditions: concentration: 10 µM; 24 h
# How it was run: as §1
row,Structure (SMILES),H1.0 immunofluorescence intensity
1,O=c1cc(-c2ccc(O)cc2)oc2cc(OC3OC(CO)C(O)C(O)C3O)cc(O)c12 (stereo unspecified) [Apigenin-7-glucoside],93.7 (inactive)
2,"O=c1ccc2ccc(O)c(O)c2o1 [7,8-dihydroxy-2H-chromen-2-one]",96.2 (inactive)
3,COc1cc2c(CCNC(C)=O)c[nH]c2cc1O [6-Hydroxymelatonin],91.4 (inactive)
4,O=c1[nH]ccc2c(S(=O)(=O)N3CCCNCC3)cccc12,86 (inactive)
5,Nc1nc(=O)c2ncn(COC(CO)CO)c2[nH]1 [Ganciclovir],95.2 (inactive)
6,NC(CS(=O)O)C(=O)O [L-Cysteinesulfinic Acid],96.7 (inactive)
7,CC(C)(O)c1ccccc1CCC(SCC1(CC(=O)O)CC1)c1cccc(C=Cc2ccc3ccc(Cl)cc3n2)c1 (stereo unspecified) [Montelukast],94.7 (inactive)
8,CCCCC(C)(O)CC=CC1C(O)CC(=O)C1CCCCCCC(=O)OC (stereo unspecified) [Misoprostol],93.2 (inactive)
9,Nc1ccc(N2C(=O)c3ccccc3C2=O)c(Cl)c1 [N-(4-Amino-2-chlorophenyl)phthalimide],94.3 (inactive)
10,CC(=O)Nc1nc(C)c(S(=O)(=O)Nc2ccc(C(O)(C(F)(F)F)C(F)(F)F)cc2)s1,85.1 (inactive)
11,COC1C=COC2(C)Oc3c(C)c(O)c4c(O)c(cc(O)c4c3C2=O)NC(=O)C(C)=CC=CC(C)C(O)C(C)C(O)C(C)C(OC(C)=O)C1C (stereo unspecified),97.7 (inactive)
12,O=C(O)c1cn(C2CC2)c2cc(N3C[C@@H]4C[C@H]3CN4)c(F)cc2c1=O,91.9 (inactive)
13,COC1C(OC(=O)c2ccc(C)[nH]2)C(O)C(Oc2ccc3c(O)c(NC(=O)c4c[nH]c(C(=O)Nc5c(O)c6ccc(OC7OC(C)(C)C(OC)C(OC(=O)c8ccc(C)[nH]8)C7O)c(C)c6oc5=O)c4C)c(=O)oc3c2C)OC1(C)C (stereo unspecified) [Coumermycin A1],93.5 (inactive)
14,CC(C)c1ccc2oc3nc(N)c(C(=O)O)cc3c(=O)c2c1,97.3 (inactive)
15,CC1CCC2(C(=O)O)CCC3(C)C(=CCC4C5(C)CC(O)C(O)C(C)(CO)C5C(O)CC43C)C2C1C (stereo unspecified) [Madecassic acid],91.6 (inactive)
